Compound activity: PubChem BioAssay, The Scripps Research Institute Molecular Screening Center
Hits are enriched below; roughly 4.1% of the tested compounds scored in any of these assays.
DAX1 inh-1 = DAX1 (NR0B1) inhibition, primary screen. HEK293T StAR-luciferase reporter, SF-1/DAX-1 repression relief. inhibition, % at 6.8 µM. 370,000 tested, 1.1% active. AID 652010;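 active = inhibition above the mean over all tested compounds plus 3 SD, cut at about 3.6% in these data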;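 note: higher inhibition means more luminescence from relief of DAX-1 repression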
ssDAF-12 act = activates DAF-12 receptor from parasite S. stercoralis; HEK293 ssDAF-12/GRIP1 lit1-tk-luc reporter, luminescence; % of 3 µM dafachronic acid response; activation, % at 6.8 µM; 370,000 tested, 1% active; AID 652126;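 active = activation above the mean over all tested compounds plus 3 SD, cut at about 0.9% in these data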
DAX1 inh-2 = inhibitors of human orphan nuclear receptor DAX1 (NR0B1) | HEK293 Gal4-DAX1 luciferase reporter, luminescence | inhibition, % at 6.75 µM | 340,000 tested, 0.99% active | AID 504766;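 active = inhibition above the mean over all tested compounds plus 3 SD, cut at about 4.2% in these data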;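 note: inhibition shows as a rise in luminescence from relieved DAX1 repression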
Target sequence (P51843 207-470 limits assumed): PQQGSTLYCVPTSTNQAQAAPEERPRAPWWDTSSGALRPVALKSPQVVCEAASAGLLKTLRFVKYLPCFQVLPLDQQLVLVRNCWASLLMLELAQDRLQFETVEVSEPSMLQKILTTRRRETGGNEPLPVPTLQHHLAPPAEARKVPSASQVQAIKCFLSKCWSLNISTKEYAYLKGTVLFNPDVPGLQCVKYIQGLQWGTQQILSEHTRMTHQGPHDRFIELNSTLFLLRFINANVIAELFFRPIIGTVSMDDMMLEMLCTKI
hcDAF12 agonist = H. contortus DAF-12 activation, primary screen | HEK293 hcDAF-12 lit1-tk-luc reporter, luminescence; 0% DMSO, 100% Δ7-dafachronic acid | activation, % at 6.8 µM | 370,000 tested, 1.4% active | AID 652067;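 active = activation above the mean of all tested compounds plus 3 SD, cut at about 5.5% in these data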
hgDAF12 agonist = agonists of H. glycines DAF-12 nuclear receptor; 370,000 tested, 1.8% active; activation, % at 6.8 µM; HEK293 GAL4-hgDAF12 UAS-luciferase reporter, agonist luminescence; normalized to butyrate control;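 active = activation above a cutoff set at the mean of all screened compounds plus 3 SD, cut at about 10% in these data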
Hits are given with their value; . = inactive; / = no result shown.

SMILES | DAX1 inh-1 | ssDAF-12 act | DAX1 inh-2 | hcDAF12 agonist | hgDAF12 agonist
Cc1cccc(OCC(=O)Nc2ccc3c(C)cc(=O)oc3c2)c1 | . | . | . | . | .
c1ccc(-c2nccc3ccccc23)cc1 | . | . | . | . | .
COc1ccc(CCN2C(=O)N[C@@H](C(C)C)C2=O)cc1 | . | . | . | . | .
Cc1ccc(CNC(=O)CN(C)C2=NS(=O)(=O)c3ccccc32)cc1 | . | . | . | . | .
Cc1ccc(/C=N\NC(=O)CN2CCN(S(=O)(=O)c3ccc(Br)cc3)CC2)s1 | . | . | / | . | .
O=C(NCCNc1ccc([N+](=O)[O-])cc1)c1ccccc1Br | . | . | . | . | .
C/C(=N\Nc1ccc(S(N)(=O)=O)cc1[N+](=O)[O-])c1ccccc1O | . | . | . | . | .
Nc1ccc(-c2cnc(-c3ccc(N)cc3)nc2)cc1 | . | . | . | . | 10.5
COc1ccc(CNC(=O)[C@@H](NC(=O)C2CCN(C(=O)[C@@H](N)CCSC)CC2)C(C)C)cc1 | . | . | 5.9 | . | .
CC(C)CN(CCCNC(=O)CN1C(=O)CSc2ccc(S(=O)(=O)N3CCOCC3)cc21)CC(C)C | . | 0.9 | . | . | .
COC(=O)c1ccc(CSc2nc3c(c(=O)[nH]2)CCC3)cc1 | 3.7 | . | / | . | .
C=CCNc1cccc2c1S(=O)(=O)N[C@@H](CC(C)C)CO2 | . | . | / | . | .
CCOC(=O)CCCNC(=O)O[C@@H]1CC[C@@]23CCCN2C(=O)CCC[C@H]3C1 | / | . | / | . | .
CCOc1ccc(N2C(=O)c3ccccc3NC2(C)CC)cc1 (centres undefined) | 3.7 | . | . | . | 12
CCn1cc(C(=O)NCCC(=O)NC(C)C)c(=O)c2cc3c(cc21)OCO3 | . | . | . | . | .
CCc1nccn1CCC(=O)N1CCc2c([nH]c3ccccc23)C1CC(C)C (centres undefined) | . | . | . | 5.6 | .
Nc1nc(N)nc(COc2ccccc2)n1 | . | . | 4.7 | . | 11
O=C(NNc1nc2c(F)cccc2s1)c1ccccc1 | . | . | 10 | . | .
CC(C)(O)C(=O)N=Nc1c(O)[nH]c2ccccc12 | . | . | . | . | 10.5
CCCOC(=O)C1=C(C)NC2=C(C(=O)CCC2)C1c1cccs1 (centres undefined) | . | 2.1 | . | . | .
O=C(c1ccco1)N1CCN(c2nc3ccsc3c(=O)s2)CC1 | . | . | 5.1 | . | .
CSCCC(c1nc2ccccc2[nH]1)n1c(/C=C/c2ccc(F)c(F)c2)nc2ccccc21 (centres undefined) | . | 0.9 | / | . | .
Cc1sc(NC(=O)c2ccco2)c(C(Nc2ccccn2)c2ccccc2)c1C (centres undefined) | . | . | . | . | 11
CCN1C(=O)/C(=C/C=C2/CCCN2C)OC1=S | . | . | . | . | 13
O=C(CN1C(=O)NC2(CCCCCC2)C1=O)c1cccs1 | . | . | . | . | .
SMILES | DAX1 inh-1 | ssDAF-12 act | DAX1 inh-2 | hcDAF12 agonist | hgDAF12 agonist
COC(=O)c1ccccc1S(=O)(=O)NC(=O)[C@H]1O[C@@H](n2ccc(=O)[nH]c2=O)[C@H](O)[C@@H]1O | . | . | / | . | .
O=C(CN1CCN(Cc2ccccc2)CC1)N1N=CCC1c1ccccc1 (centres undefined) | . | . | 4.8 | . | .
COc1ccc(C(=O)C(C)OC(=O)COc2ccccc2)cc1 (centres undefined) | 3.8 | . | . | . | .
COCC(=O)Nc1ccc2c(c1)[C@@H]1C[C@H](CC(=O)OC)O[C@H](CO)[C@@H]1O2 | . | . | 4.6 | . | .
O=C(CSc1nc2ncccc2[nH]1)N1CCOCC1 | . | . | / | . | .
C=CCn1c(SCC(=O)OC(C)C)nnc1-c1ccc(C)cc1 | . | . | / | . | .
CCOC(=O)c1cnc2c(-c3ccccc3)c(C)nn2c1N | . | . | . | . | .
COc1ccc(C(=O)/C=C/Nc2cccc(C)n2)cc1OC | . | . | . | . | 11
COc1ccc(C(=O)Cc2nnc(C)s2)cc1 | . | . | 4.8 | . | .
